Test results: PubChem BioAssay AID504465 (National Center for Advancing Translational Sciences (NCATS), 2011)
The campaign covered roughly 2,100 compounds. About 210 (10%) were called active. Inconclusive results (about 53%) are left out. The call rests on the fitted dose curve; in most records, active means well fitted inhibition curve with a large enough effect; inconclusive means small, poorly fitted or top-dose-only effect, or effect the other way; inactive means no such curve, though single readings can be large or run the other way. This is one part of the list. A call without a number means that no potency is given here.

Assay: IN Cell qHTS Assay for Inhibitors of the mTORC1 Signaling Pathway in MEF (Tsc2-/-, p53-/-) Cells: Sytravon; further: nearly all actives have a fitted effect of over 60% in size
Conditions: phospho-rpS6 immunofluorescence, 24 h; series mostly up to 38.3 µM
How it was run: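 Tsc2-/-, p53-/- MEFs (empty-vector) treated with compound 24 h at 37 degree Celsius, then fixed and stained for phospho-rpS6 Ser235/236 (Alexa-488) plus Hoechst. Reported as % positive cells, thresholds set against 7.5 nM rapamycin and DMSO wells.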
Potency means the concentration at half of the fitted maximal effect.

Structure (SMILES) | Potency
O=C(CSc1cn(CCNC(=O)c2ccccc2F)c2ccccc12)Nc1ccc(F)cc1 | inactive
Brc1ccc(Nc2c3c(nc4nncn24)CCC3)cc1 | 10.4 µM (active)
CC1=Nc2cc(C(=O)NC3CCCC3)ccc2Sc2ccc(C)cc21 | inactive
CCCCN(CCCNC(=O)c1cc(Nc2ccc(OC)c(OC)c2)nc2ccccc12)Cc1ccccc1 | 2.33 µM (active)
O=C(NCc1ccco1)C1CCN(C(=O)N2CCOc3ccc(Cl)cc32)CC1 | inactive
O=c1[nH]c(SCc2ccc(Br)cc2)nc2c1CCCC2 | inactive
Cc1ccc(NC(=O)c2cc(S(=O)(=O)N3CCc4ccccc43)ccc2F)cc1Cl | inactive
CCS(=O)(=O)c1ncc(Cl)c(C(=O)N(Cc2ccccc2)Cc2ccco2)n1 | 3.69 µM (active)
COc1ccccc1N1CCN(C(=O)c2ccc3c(c2)CCN3S(=O)(=O)c2ccccc2)CC1 | inactive
CCN1CCN(CCCNC(=O)c2cc3c(s2)-c2c(C)cccc2OC3)CC1 | 14.7 µM (active)
O=C(CCn1cnc2onc(-c3ccc(F)cc3)c2c1=O)Nc1ccc(F)c(Cl)c1 | inactive
Cc1cccc(C)c1Nc1c(-c2ccsc2)nc2cccc(C)n12 | inactive
Cc1cccc(C(CC(=O)NCC2(c3ccccc3)CCCC2)c2ccccc2)c1O (stereo not given) | inactive
CCOC(=O)C1=C(C)NC(=O)NC1c1cn(-c2ccccc2)nc1-c1ccc(OC(C)C)cc1 (stereo not given) | inactive
Cc1cc(=O)n2nc(N3CCC(C(=O)NCc4ccc(Cl)cc4)CC3)sc2n1 | inactive
Cc1ccc(OCC(=O)Nc2nnc(SCc3cc(=O)n4cc(C)ccc4n3)s2)cc1 | inactive
Cc1ccc(C)c(CN2CCC(CNC(=O)Nc3ccc(Br)cc3F)CC2)c1 | 14.7 µM (active)
Cc1ccc2occ(CC(=O)Nc3ccc(Cl)c(C(F)(F)F)c3)c2c1 | 13.1 µM (active)
COc1ccc(NC(=O)c2c(NCc3ccc(C)o3)sc3c2CCCCC3)c(OC)c1 | inactive
COc1ccccc1CNS(=O)(=O)c1cc(C(=O)Nc2cccc(C(F)(F)F)c2)ccc1F | inactive
Cc1scc(CN2CCN(c3ccccc3F)CC2)c1C | inactive
O=C(CCCCn1c(=O)[nH]c2ccsc2c1=O)N1CCN(c2cccc(Cl)c2)CC1 | inactive
Cc1cc(C)c(NS(=O)(=O)c2ccc(-c3cnc(C4CC4)o3)cc2)c(C)c1 | 11.7 µM (active)
CC1=Nc2cc(C(=O)NC3CCCC3)ccc2Sc2ccc(Br)cc21 | inactive
COc1ccccc1N1CCN(C(=O)CSc2nc3ccccc3nc2Cc2ccc(C)cc2)CC1 | inactive
O=C(Nc1ccc(C(F)(F)F)cc1)c1cc(S(=O)(=O)NC2CCCCCC2)ccc1F | inactive
CCOc1ccc(NC(=O)CSc2c3c(nc4ccccc24)CCCC3)cc1 | inactive
Cc1ccc(Cn2c(=O)n(CCCCC(=O)NCc3ccccc3Cl)c(=O)c3ccccc32)cc1 | inactive
Cc1ccc(C)c(Cn2c(=O)n(CCCCCC(=O)NCc3ccc4c(c3)OCO4)c(=O)c3sccc32)c1 | inactive
Cc1ccc(CNC(=O)Cn2cc(S(=O)(=O)Cc3ccccc3F)c3ccccc32)cc1 | 18.5 µM (active)
